# Laboratory results from PubChem BioAssay (Tox21).
# Results filed as inconclusive are left out. Entries that show only a call come without a potency. Calls of active or inactive are those of the source. Unless noted, calls come from the whole dose curve.
# Experiment: qHTS assay for small molecule agonists of the p53 signaling pathway (AID 651631); note: nearly all actives have a fitted effect of over 15% in size; note: potency is the fitted concentration of half-maximal effect
# Settings: HCT-116 p53RE-bla reporter, beta-lactamase FRET ratio, 16 h; series mostly up to 73.3 µM
# In short: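 Testing took place in human colorectal HCT-116 cells with stable p53RE-driven beta-lactamase. After 16 h of compound exposure at 37 °C, a FRET substrate was added and fluorescence recorded 2 h later.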
row,SMILES,Potency
1,N#Cc1c(Cl)cccc1Cl,inactive
2,CCC(C)n1c(=O)[nH]c(C)c(Br)c1=O (stereo not given),inactive
3,CCC(=O)c1ccccc1,inactive
4,CCOC(=O)N(C)C(=O)CSP(=S)(OCC)OCC,inactive
5,CCC1(c2ccccc2)C(=O)NC(=O)NC1=O,inactive
6,ClC(Br)Br,inactive
7,CCNc1nc(NC(C)C)nc(OC)n1,inactive
8,O=S(=O)(O)C(F)(F)C(F)(F)C(F)(F)C(F)(F)C(F)(F)C(F)(F)F,inactive
9,O=CNC(N1CCN(C(NC=O)C(Cl)(Cl)Cl)CC1)C(Cl)(Cl)Cl (stereo not given),inactive
10,C=C(C)CN(CC)c1c([N+](=O)[O-])cc(C(F)(F)F)cc1[N+](=O)[O-],inactive
11,CCC1(c2ccccc2)C(=O)N=C(O)NC1=O (stereo not given),inactive
12,COP(N)(=S)Oc1ccccc1C(=O)OC(C)C (stereo not given),inactive
13,CN1C[C@@H](NS(=O)(=O)N(C)C)C[C@@H]2c3cccc4c3c(cn4C)C[C@H]21,inactive
14,CCOP(=S)(Oc1cnc(C(C)(C)C)nc1)OC(C)C (stereo not given),inactive
15,Clc1cccc(N2CCNCC2)c1,inactive
16,CC(C)CP(=S)(S)CC(C)C,inactive
17,Cc1cc(C)nc(Nc2ccccc2)n1,inactive
18,CN(N=O)C(N)=O,inactive

row,SMILES,Potency
1,N#CC(Cl)(Cl)Cl,inactive
2,C#C[C@]1(O)C=C[C@H]2[C@@H]3CCC4=CC(=O)CC[C@@H]4[C@H]3CC[C@@]21CC,inactive
3,Nc1ccccc1Cl,inactive
4,Cc1cccc(C#N)c1,inactive
5,CN1CCC(O)(c2ccc(F)cc2)C(C(=O)c2ccc(F)cc2)C1 (stereo not given),inactive
6,ClCC(Cl)(Cl)Cl,inactive
7,CCC/C(=N\OCC)C1=C(O)CC(CC(C)SCC)CC1=O (stereo not given),inactive
8,Cc1cnc[nH]1,inactive
9,[O]=[Cd],inactive
10,CCOC(=O)NC(=S)Nc1ccccc1NC(=S)NC(=O)OCC,61.1 µM (active)
11,C=C(C)[C@@H]1CC=C(C=O)CC1,inactive
12,O=C(N[C@H]1CN2CCC1CC2)c1cc2ccoc2cn1,inactive
13,CNC(=O)O/N=C(\C)SC,inactive
14,O=NN1CCN(N=O)CC1,inactive
15,C[C@@H]1CN(C2CCC(C#N)(c3ccc(F)cc3)CC2)CC[C@]1(C(=O)O)c1ccccc1 (stereo not given in full),inactive
16,CCS(=O)(=O)CCSP(=O)(OC)OC,inactive
17,CC(CC(C#N)(c1ccccc1)c1ccccc1)N(C)C (stereo not given),inactive

# Experiment: qHTS assay for small molecules that induce genotoxicity in human embryonic kidney cells expressing luciferase-tagged ATAD5 (AID 651632; active = well fitted activation curve with a large enough effect in the repeat runs; note: nearly all actives have a fitted effect of over 15% in size)
# Settings: HEK293T ATAD5-luciferase induction, 16 h; series mostly up to 83.3 µM
# In short: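 ATAD5-luc HEK293T, 2,000 cells/well; cpd or DMSO pin-transferred; 16 hr, 37C/5% CO2; Amplite 30 min RT; luminescence.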
row,SMILES,Potency
1,N#Cc1c(Cl)cccc1Cl,inactive
2,CCC(C)n1c(=O)[nH]c(C)c(Br)c1=O (stereo not given),inactive
3,CCC(=O)c1ccccc1,inactive
4,CCOC(=O)N(C)C(=O)CSP(=S)(OCC)OCC,inactive
5,CCC1(c2ccccc2)C(=O)NC(=O)NC1=O,inactive
6,ClC(Br)Br,inactive
7,CCNc1nc(NC(C)C)nc(OC)n1,inactive
8,O=S(=O)(O)C(F)(F)C(F)(F)C(F)(F)C(F)(F)C(F)(F)C(F)(F)F,inactive
9,O=CNC(N1CCN(C(NC=O)C(Cl)(Cl)Cl)CC1)C(Cl)(Cl)Cl (stereo not given),inactive
10,C=C(C)CN(CC)c1c([N+](=O)[O-])cc(C(F)(F)F)cc1[N+](=O)[O-],inactive
11,CCC1(c2ccccc2)C(=O)N=C(O)NC1=O (stereo not given),inactive
12,COP(N)(=S)Oc1ccccc1C(=O)OC(C)C (stereo not given),inactive
13,CN1C[C@@H](NS(=O)(=O)N(C)C)C[C@@H]2c3cccc4c3c(cn4C)C[C@H]21,inactive
14,CCOP(=S)(Oc1cnc(C(C)(C)C)nc1)OC(C)C (stereo not given),inactive
15,Clc1cccc(N2CCNCC2)c1,inactive
16,CC(C)CP(=S)(S)CC(C)C,inactive
17,Cc1cc(C)nc(Nc2ccccc2)n1,inactive
18,CN(N=O)C(N)=O,inactive

row,SMILES,Potency
1,N#CC(Cl)(Cl)Cl,inactive
2,C#C[C@]1(O)C=C[C@H]2[C@@H]3CCC4=CC(=O)CC[C@@H]4[C@H]3CC[C@@]21CC,inactive
3,Nc1ccccc1Cl,inactive
4,Cc1cccc(C#N)c1,inactive
5,CN1CCC(O)(c2ccc(F)cc2)C(C(=O)c2ccc(F)cc2)C1 (stereo not given),inactive
6,ClCC(Cl)(Cl)Cl,inactive
7,CCC/C(=N\OCC)C1=C(O)CC(CC(C)SCC)CC1=O (stereo not given),inactive
8,Cc1cnc[nH]1,inactive
9,[O]=[Cd],inactive
10,CCOC(=O)NC(=S)Nc1ccccc1NC(=S)NC(=O)OCC,inactive
11,C=C(C)[C@@H]1CC=C(C=O)CC1,inactive
12,O=C(N[C@H]1CN2CCC1CC2)c1cc2ccoc2cn1,inactive
13,CNC(=O)O/N=C(\C)SC,inactive
14,O=NN1CCN(N=O)CC1,inactive
15,C[C@@H]1CN(C2CCC(C#N)(c3ccc(F)cc3)CC2)CC[C@]1(C(=O)O)c1ccccc1 (stereo not given in full),inactive
16,CCS(=O)(=O)CCSP(=O)(OC)OC,inactive
17,CC(CC(C#N)(c1ccccc1)c1ccccc1)N(C)C (stereo not given),inactive

# Experiment: qHTS assay for small molecule agonists of the p53 signaling pathway - cell viability (AID 651633); note: nearly all actives have a fitted effect of over 30% in size
# Settings: p53RE-bla HCT-116 viability, ATP luminescence, 16 h; series mostly up to 83.3 µM
# In short: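 p53RE-bla cells were treated with compound for 16 hours at 37 C. Cytotoxicity was then measured as CellTiter-Glo luminescence after 30 min at room temperature.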
row,SMILES,Potency
1,N#Cc1c(Cl)cccc1Cl,inactive
2,CCC(C)n1c(=O)[nH]c(C)c(Br)c1=O (stereo not given),inactive
3,CCC(=O)c1ccccc1,inactive
4,CCOC(=O)N(C)C(=O)CSP(=S)(OCC)OCC,inactive
5,CCC1(c2ccccc2)C(=O)NC(=O)NC1=O,inactive
6,ClC(Br)Br,inactive
7,CCNc1nc(NC(C)C)nc(OC)n1,inactive
8,O=S(=O)(O)C(F)(F)C(F)(F)C(F)(F)C(F)(F)C(F)(F)C(F)(F)F,inactive
9,O=CNC(N1CCN(C(NC=O)C(Cl)(Cl)Cl)CC1)C(Cl)(Cl)Cl (stereo not given),inactive
10,C=C(C)CN(CC)c1c([N+](=O)[O-])cc(C(F)(F)F)cc1[N+](=O)[O-],inactive
11,CCC1(c2ccccc2)C(=O)N=C(O)NC1=O (stereo not given),inactive
12,COP(N)(=S)Oc1ccccc1C(=O)OC(C)C (stereo not given),inactive
13,CN1C[C@@H](NS(=O)(=O)N(C)C)C[C@@H]2c3cccc4c3c(cn4C)C[C@H]21,inactive
14,CCOP(=S)(Oc1cnc(C(C)(C)C)nc1)OC(C)C (stereo not given),inactive
15,Clc1cccc(N2CCNCC2)c1,inactive
16,CC(C)CP(=S)(S)CC(C)C,inactive
17,Cc1cc(C)nc(Nc2ccccc2)n1,inactive
18,CN(N=O)C(N)=O,inactive

row,SMILES,Potency
1,N#CC(Cl)(Cl)Cl,inactive
2,C#C[C@]1(O)C=C[C@H]2[C@@H]3CCC4=CC(=O)CC[C@@H]4[C@H]3CC[C@@]21CC,inactive
3,Nc1ccccc1Cl,inactive
4,Cc1cccc(C#N)c1,inactive
5,CN1CCC(O)(c2ccc(F)cc2)C(C(=O)c2ccc(F)cc2)C1 (stereo not given),inactive
6,ClCC(Cl)(Cl)Cl,inactive
7,CCC/C(=N\OCC)C1=C(O)CC(CC(C)SCC)CC1=O (stereo not given),inactive
8,Cc1cnc[nH]1,inactive
9,[O]=[Cd],inactive
10,CCOC(=O)NC(=S)Nc1ccccc1NC(=S)NC(=O)OCC,inactive
11,C=C(C)[C@@H]1CC=C(C=O)CC1,inactive
12,O=C(N[C@H]1CN2CCC1CC2)c1cc2ccoc2cn1,inactive
13,CNC(=O)O/N=C(\C)SC,inactive
14,O=NN1CCN(N=O)CC1,inactive
15,C[C@@H]1CN(C2CCC(C#N)(c3ccc(F)cc3)CC2)CC[C@]1(C(=O)O)c1ccccc1 (stereo not given in full),inactive
16,CCS(=O)(=O)CCSP(=O)(OC)OC,inactive
17,CC(CC(C#N)(c1ccccc1)c1ccccc1)N(C)C (stereo not given),inactive
